High-throughput results as filed in PubChem.
Rows were chosen to be rich in hits. Some 3.1% of all compounds tested hit in one or more screens of this group.
A549 tox-1 = counter-screen for Nrf2 inhibitors: cytotoxicity in A549 cells | A549 ARE-Fluc cells, CellTiter-Fluor viability, 18-24 h | Potency, µM (highest dose often 46 µM), without a hit: at the top dose activity change, negative = cytotoxicity, usual class: inhibitors | 0.16% of 390,000 active; note: % is set by controls: 0 for no effect and ±100 for the full control effect
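Cytotoxicity counterscreen: CellTiter-Fluor fluorescence was measured in A549 ARE_Fluc cells after 18-24 h of compound exposure in a concentration series. The subsequent BugLite luminescent read reports ARE-luciferase activity.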
TrxR1 substrate = substrates of rat thioredoxin reductase 1. AID 588456. purified TrxR1 substrate turnover, NADPH consumption readout. 0.01% of 390,000 active. Potency, µM (top dose mostly 114 µM), without a hit: top-dose activity change, negative = substrate turnover. O89049; note: % is set by controls: 0 for no effect and ±100 for the full control effect; nearly all actives have a fitted effect of over 50% in size
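Rat TrxR1, dispensed at 90 nM, was prereduced with 400 uM NADPH (final) for 5 min at ~22 deg C, then incubated with compound 15 min before 400 uM selenite. A first-read NADPH fluorescence drop versus no-compound background flagged substrates.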
mIDH1 inhibitor = blocks human mutant IDH1 R132H enzyme; O75874; IDH1-R132H enzyme, NADPH consumption, diaphorase/resazurin fluorescence; Potency, µM (series often up to 76.6 µM), inactives show at the top dose activity change, negative = inhibition, actives largely listed as inhibitors; 0.093% of 390,000 active; AID 602179; note: % is set by controls: 0 for no effect and ±100 for the full control effect; nearly all actives have a fitted effect of over 65% in size
Target sequence (O75874 whole entry R132H, stated change not applied): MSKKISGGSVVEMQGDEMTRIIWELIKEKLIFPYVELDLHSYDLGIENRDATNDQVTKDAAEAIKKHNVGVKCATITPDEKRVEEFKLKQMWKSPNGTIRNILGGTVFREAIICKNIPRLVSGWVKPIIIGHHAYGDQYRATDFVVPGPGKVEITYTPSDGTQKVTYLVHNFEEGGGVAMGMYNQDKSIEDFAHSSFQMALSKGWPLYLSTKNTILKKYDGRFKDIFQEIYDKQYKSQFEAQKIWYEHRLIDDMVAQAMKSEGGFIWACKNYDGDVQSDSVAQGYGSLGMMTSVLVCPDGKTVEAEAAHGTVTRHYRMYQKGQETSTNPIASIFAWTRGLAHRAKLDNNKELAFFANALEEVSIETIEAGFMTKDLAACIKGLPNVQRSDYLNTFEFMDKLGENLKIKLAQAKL
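IDH1-R132H (0.5 ug/mL dispensed) in pH 7.5 Tris buffer was preincubated 30 min with compound, then given a substrate mix of 0.016 mM NADPH and 2 mM alpha-KG for 80 min at room temperature; remaining NADPH was read by diaphorase/resazurin fluorescence.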
Nrf2 block = Nrf2 pathway inhibition | A549 ARE-Fluc reporter, luciferase luminescence, 18-24 h | Potency, µM (series often up to 46 µM), without a hit: at the highest dose activity change, negative = inhibition, hits mostly inhibitors | 2.1% of 360,000 active | AID 504444; note: % is set by controls: 0 for no effect and ±100 for the full control effect; nearly all actives have a fitted effect of over 60% in size
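A549 ARE_Fluc cells (5000/well, 5% FBS OPTI-MEM) pre-incubated 2 h, then treated with compounds 18-24 h at 37C/5% CO2 in concentration-response. CellTiter-Fluor viability read first; BugLite luciferase luminescence after 15 min at room temperature gives Nrf2 activity.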
Mito fusion yeast = mitochondrial division inhibition or fusion activation; S. cerevisiae fusion-defective mutant growth rescue, CellTiterGlo 48 h; Potency, µM (doses to about 46.1 µM), for inactives: at the highest dose growth rescue (activation), most hits filed as activators; 0.23% of 320,000 active; AID 485298; note: % of control where 0% means no effect; nearly all actives have a fitted effect of over 45% in size
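Compounds are tested for their ability to restore growth of mitochondrial fusion-defective yeast strains at non-permissive 37C in YPEG medium over 48 hours. Viability is quantified by luciferase luminescence.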
TrxR1 inh = blocks rat thioredoxin reductase 1 | Potency, µM (titrated, usually from 114 µM), inactives show top-dose activity change, negative = inhibition, actives largely listed as inhibitors | AID 588453 | recombinant rTrxR1, NADPH fluorescence consumption, selenite substrate | 1% of 390,000 active | O89049; note: % is set by controls: 0 for no effect and ±100 for the full control effect; nearly all actives have a fitted effect of over 65% in size
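Rat TrxR1 (90 nM in the dispensed reagent) was pre-reduced with 400 uM NADPH for 5 min at room temperature, then incubated with compound for 15 min. After 400 uM selenite was added, NADPH fluorescence (Ex 340/Em 450 nm) was followed for 8 min.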
FLuc enzyme inh = counter-screen for Nrf2 inhibitors: firefly luciferase enzyme inhibition | shares compounds with Nrf2 block | purified firefly luciferase, luminescence inhibition | Potency, µM (series often up to 57.5 µM), inactives show at the highest dose activity change, negative = inhibition, actives largely listed as inhibitors | 4% of 1,400 active | AID 720522; note: % is set by controls: 0 for no effect and ±100 for the full control effect; nearly all actives have a fitted effect of over 65% in size
A549 tox-2 = A549 cytotoxicity, Nrf2 inhibitor counterscreen. shares compounds with Nrf2 block. A549 ARE-Fluc cells, cytotoxicity counterscreen. Potency, µM (top dose mostly 46.1 µM), without a hit: at the top dose activity change, negative = cytotoxicity, hits mostly inhibitors. 2% of 1,400 active. AID 720523;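 note: cells exposed to compounds for 18 to 24 hours; % is set by controls: 0 for no effect and ±100 for the full control effect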
ARE-Fluc inh = confirmation of Nrf2 inhibitors in A549 ARE reporter cells. shares compounds with Nrf2 block. A549 ARE-firefly luciferase reporter, luminescence. Potency, µM (series often up to 46.1 µM), for the others: at the highest dose activity change, negative = inhibition, usual class: inhibitors. 74% of 1,400 active. AID 720524; note: % is set by controls: 0 for no effect and ±100 for the full control effect; nearly all actives have a fitted effect of over 65% in size
* hit, by the source's call; ? = inconclusive; / = no result shown; [ ] = another dose, or the depositor's remark. Calls come from the whole dose curve; as a rule, active = well fitted curve in the direction sought with a large enough effect; inconclusive = small, poorly fitted or top-dose-only effect, or another doubt; inactive = no such curve, though single readings can be large; an effect the other way counts as inactive or inconclusive. Potency is the fitted concentration of half-maximal effect.

SMILES | A549 tox-1 | TrxR1 substrate | mIDH1 inhibitor | Nrf2 block | Mito fusion yeast | TrxR1 inh | FLuc enzyme inh | A549 tox-2 | ARE-Fluc inh
CN(C)CCCNc1ncnc2ccc(-c3ccc4c(c3)OCO4)cc12 | 11% | / | / | ? | / | / | / | / | /
C=CCn1c(NCCc2ccccc2)nc2c1c(=O)n(C)c(=O)n2C | -9% | 5%[57.1 µM] | 7% | 9.2µM* | 4% | 4%[57.1 µM] | 2% | 4% | /
CCNc1nc(C#N)nc(N2CCCCC2)n1 | -10% | -6% | / | 4.6µM* | / | 4% | -10% | -23% | 7.3µM*
CCN(CC)CCC(c1ccc(N(C)C)cc1)c1c(OC)cc(OC)c2c1OC(=O)CC2c1ccc(OC)cc1 (stereo unspecified) | ? | -4% | / | 6% | / | -17% | / | / | /
Cc1cccc(C)c1NC(=O)CN(C)C(=O)c1cccc(S(=O)(=O)N2CCN(c3ccc(F)cc3)CC2)c1 | ? | -14% | -1% | 5.2µM* | 2% | -12% | 5% | -17% | 9.2µM*
CN1CCN(c2nc(-c3ccccn3)nc3ccccc23)CC1 | -15% | 5% | 0% | 5% | -3% | 4% | / | / | /
COc1ccc(S(=O)(=O)Nc2ccccc2C(=O)Nc2nc(-c3ccc(F)cc3)cs2)cc1OC | ? | 51% | -9% | ? | 22% | 17% | / | / | /
Nc1ccc(/C=C/c2nccc3ccccc23)cc1 | / | -3% | / | / | / | 4% | 2.7µM* | -7% | ?
COc1cc2c(cc1OC)C1Cc3ccc(OC)c(OC)c3CN1CC2 (stereo unspecified) | -1% | 5% | 3% | ? | 0% | 6% | / | / | /
CC(=O)OCC(=O)[C@@]1(O)CC[C@H]2[C@@H]3CCC4=CC(=O)C=C[C@]4(C)[C@@]3(Cl)[C@@H](Cl)C[C@@]21C | ? | 0% | -2% | 8.2µM* | -9% | 10% | 2% | -6% | 1.3µM*
CCNc1ccc(Br)cc(C(=O)/C=C/c2c(Cl)cccc2Cl)c1=O | ? | -14% | 5% | ? | 7% | ? | / | / | /
CN(C)c1ccc(/C=C/c2cccc3cc4ccccc4nc23)cc1 | / | -5% | / | / | / | ? | 19µM* | ? | 1.6µM*
CCCCn1cc(S(=O)(=O)c2ccccc2)c(=O)c2cc(F)c(N3CCN(CCC)CC3)cc21 | -11% | 24% | 8% | -7% | / | -5% | / | / | /
O=C(c1cc(COc2ccc3ncccc3c2)on1)N1CCCC1 | 3% | -11% | 1% | 4.1µM* | 0% | -14% | ? | -3% | ?
NC[C@@H]1O[C@H](C23CC4CC(CC(C4)C2)C3)Cc2c1ccc(O)c2O | 4% | 7%[57.1 µM] | -3% | 4% | ? | ? | / | / | /
COc1ccccc1NC(=O)c1ccc(S(=O)(=O)N2CCOCC2)cc1 | -7% | -2% | 3% | -13% | 3% | 5% | / | / | /
C=CCn1c(O)c(N=NC(=S)Nc2ccccc2F)c2cc(S(=O)(=O)N3CCOCC3)ccc21 | ? | 0%[57.1 µM] | 3% | 5.8µM* | -7% | -4%[57.1 µM] | 1% | -28% | /
Cc1ccc(-n2ncc3c(N4CCCCC4)ncnc32)cc1Cl | 17% | -5%[57.1 µM] | 16% | / | / | 3%[57.1 µM] | / | / | /
Cc1nc2nncn2c(NCc2ccc(Cl)cc2)c1C | -5% | 3% | 28% | 3.3µM* | / | 8% | -1% | -2% | 6.5µM*
CC1(C)CC(=O)C2=C(C1)NC1=C(C(=O)c3ccccc31)C2c1cccnc1 (stereo unspecified) | -13% | -6% | 6% | -16% | -22% | -14% | / | / | /
